Data as given in US20210230599, “STEM-LOOP COMPOSITIONS AND METHODS FOR INHIBITING INTERLEUKIN-8” (VITRISA THERAPEUTICS, INC., published 2021).

Target: Interleukin-8 (IL8, CXCL8), C-terminal His-tagged (Homo sapiens, UniProt P10145 SEQ:1-72)
Assay: competition; competition TR-FRET; L1 mutant
Settings: tags: C-terminal 6xHis (Sino Biological); ssRNA; 2'-F G, 2'-OMe A/C/U, 5' C6NH2, 3' idT
Description: Activity of each of these variants were tested using a time resolved competition TR-FRET assay in which the labeled parent Aptamer 3 was competed with increasing concentrations of unlabeled variants for binding to IL8 (FIG. 14). Briefly, 2-fold dilutions of thermally equilibrated aptamers were made in TR-FRET Buffer (50 mM MOPS, pH 7.4, 125 mM NaCl, 5 mM KCl, 50 μM CHAPS, 0.1 mg/mL BSA, 1 mM CaCl₂, and 1 mM MgCl₂). 5 μL of aptamer or control solution was added to 5 μl mix of 10 nM C-terminal His-tagged-IL8, 60 nM ALEXA FLUOR® 647-labeled Aptamer, and 5 nM anti-His-Eu (Perkin Elmer) in a black wall low volume 384 well plate (Greiner). For control, 5 μl of 1000-fold excess of unlabeled parent aptamer or 5 μl TR-FRET buffer alone was added to the mix of ALEXA FLUOR® 647-labeled aptamer, His-IL8, and anti-His-Eu. The plate was covered with a plate seal and subsequently incubated in the dark for 1 hour at room temperature. The plate was read on a Biotek CYTATION™ 5 plate reader. Samples were excited at 330 nm and fluorescent values were collected at 665 nm. Data analysis was performed by subtracting the background value and plotting as percent inhibition, normalized to baseline in the absence of competitor. The values were fit by [Inhibitor] vs. response—Variable slope (four parameters) using GraphPad Prism Version 7.0 and then normalized to aptamer control to obtain an IC₅₀ relative to parent aptamer. Data is presented as log values of relative IC₅₀.
To confirm the sequence conservation of this loop, variants of Aptamer 32 were made (4 base pair S1 version of parent Aptamer 8) where each position of L1 was individually replaced with the other 3 bases and tested for binding in the competition TR-FRET assay.

Sequence | binding signal
CGGUGGAAAAUGUGAGAUGGGUUGCCG | > 10 fold worse than Aptamer 8
CGGUGGUAAAUGUGAGAUGGGUUGCCG | > 10 fold worse than Aptamer 8
CGGUGGGGAAUGUGAGAUGGGUUGCCG | > 10 fold worse than Aptamer 8
CGGUGUGAAAUGUGAGAUGGGUUGCCG | > 10 fold worse than Aptamer 8
CGGUAGGAAAUGUGAGAUGGGUUGCCG | > 10 fold worse than Aptamer 8
CGGUGGGCAAUGUGAGAUGGGUUGCCG | > 10 fold worse than Aptamer 8
CGGUGGCAAAUGUGAGAUGGGUUGCCG | > 10 fold worse than Aptamer 8
CGGUUGGAAAUGUGAGAUGGGUUGCCG | > 10 fold worse than Aptamer 8
CGGUGAGAAAUGUGAGAUGGGUUGCCG | > 10 fold worse than Aptamer 8
CGGUGCGAAAUGUGAGAUGGGUUGCCG | > 10 fold worse than Aptamer 8
CGGUGGGUAAUGUGAGAUGGGUUGCCG | > 10 fold worse than Aptamer 8
CGGUCGGAAAUGUGAGAUGGGUUGCCG | > 10 fold worse than Aptamer 8
